Assay outcomes as filed in PubChem BioAssay.
Compounds with a hit are over-represented: about 11% of the library has one in this group of screens.
ALDH1A1 inh – inhibitors of human aldehyde dehydrogenase 1A1; Potency, µM (highest dose often 75.3 µM), inactives show at the top dose activity, negative = inhibition, most hits filed as inhibitors; P00352; Purified ALDH1A1, NADH fluorescence, propionaldehyde substrate; 220,000 tested, 7.3% active;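 also: potency is read from the fitted curve at half-maximal effect; plate controls were no enzyme wells and a reference inhibitor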
NPSR antagonist – neuropeptide S receptor (human) antagonism, cAMP | 220,000 tested, 1% active | AID 1461 | CHO-NPSR cells, cAMP TR-FRET, antagonist mode | Potency, µM (doses to about 38.3 µM), inactives show at the top dose activity change, negative = inhibition, most hits filed as inhibitors | Q6W5P4; active = well fitted curve in the direction sought with a large enough effect; inconclusive = small, poorly fitted or top-dose-only effect, or another doubt; inactive = no such curve, though single readings can be large; an effect the other way counts as inactive or inconclusive; also: potency is read from the fitted curve at half-maximal effect; nearly all actives have a fitted effect of over 50% in size
Target sequence (Q6W5P4 whole entry, looked up): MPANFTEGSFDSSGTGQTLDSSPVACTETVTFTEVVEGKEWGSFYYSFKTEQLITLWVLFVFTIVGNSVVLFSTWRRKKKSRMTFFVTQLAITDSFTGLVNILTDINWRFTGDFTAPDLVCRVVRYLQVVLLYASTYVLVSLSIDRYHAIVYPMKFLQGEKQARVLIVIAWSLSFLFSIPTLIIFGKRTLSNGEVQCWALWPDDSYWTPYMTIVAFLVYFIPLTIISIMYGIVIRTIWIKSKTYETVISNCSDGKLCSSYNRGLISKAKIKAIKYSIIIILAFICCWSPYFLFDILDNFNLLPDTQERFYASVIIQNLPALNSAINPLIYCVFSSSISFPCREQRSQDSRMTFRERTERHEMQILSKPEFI
IMPase inh – cell-permeable inhibitors of inositol monophosphatase (IMPase); AID 901; CHO-M1 cells, IP1 accumulation, HTRF TR-FRET ratio; P97697; 120,000 tested, under 10 active; inhibition (IP1 accumulation), % at 46.1 µM; active = well fitted curve in the direction sought with a large enough effect in the signal ratio, not every such curve was filed as active; inconclusive = small, poorly fitted or top-dose-only effect, or a change in a side signal; inactive = no such curve, though single readings can be large or run the other way; the % refers to the signal ratio;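 also: cells stimulated with carbachol in lithium chloride buffer; plate controls were DMSO basal wells for no effect and reference inhibitor wells for full effect; higher means more IMPase inhibition seen as more IP1 and lower FRET ratio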
Target sequence (P97697 whole entry, looked up): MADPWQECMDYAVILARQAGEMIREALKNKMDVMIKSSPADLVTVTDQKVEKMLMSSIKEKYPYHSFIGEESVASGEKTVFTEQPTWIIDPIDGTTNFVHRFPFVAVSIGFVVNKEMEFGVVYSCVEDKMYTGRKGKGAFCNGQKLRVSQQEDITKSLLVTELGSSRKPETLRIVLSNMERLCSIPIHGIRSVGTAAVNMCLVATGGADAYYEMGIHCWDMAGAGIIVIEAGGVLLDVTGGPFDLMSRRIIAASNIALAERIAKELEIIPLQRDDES
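CHO-M1, 2000 cells/well, cultured 16–30 h; cpd up to 46 uM; carbachol (50 uM solution, stimulation buffer w/ 50 mM LiCl, pH 7.4), 30 min 37C; IP-One TR-FRET, 10 min RT; Ex 320/Em 665, 620; Hill-fit AC50.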
PNC inhibitor – perinucleolar compartment assembly inhibition; PC3M PTB-GFP, PNC prevalence imaging, 16 h; active compounds read low; activity change (PNC), negative = inhibition, % at 10 µM; 140,000 tested, 3.1% active;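 active = readout at or below -70, meaning at least 70% loss of cells showing the perinucleolar compartment, a nuclear body marking cancer cells; inconclusive = readout between -30 and a set limit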;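 also: plate controls were DMSO wells for no effect and camptothecin positive control wells for full effect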
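Read-out is percentage of cells bearing a perinucleolar compartment, from automated 20x imaging of fixed, Hoechst-stained PC3M PTB-GFP cells. Cells were seeded 4 h, then exposed 16 h to compound (23 nl of library stock) in duplicate plates.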
IMPase Li cell – membrane-permeable IMPase blocker, potentiated with lithium; CHO-M1 cells, IP1 TR-FRET (IP-One), carbachol + lithium; Potency, µM (highest dose often 59.4 µM), inactives show at the highest dose activity, negative = IMPase inhibition, actives largely listed as inhibitors; 210,000 tested, 0.35% active; active = well fitted curve in the direction sought with a large enough effect; inconclusive = small, poorly fitted or top-dose-only effect, or another doubt; inactive = no such curve, though single readings can be large; an effect the other way counts as inactive or inconclusive;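 also: IP1 builds up when IMPase is blocked and the TR-FRET signal falls; potency is read from the fitted curve at half-maximal effect; plate controls were basal vehicle for no effect and high inhibitor control for full effect; nearly all actives have a fitted effect of over 50% in size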
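IP1 accumulation measured by competitive TR-FRET in lysed CHO-M1 cells after 30 min compound exposure at 37C, with a small lithium addition to potentiate weak responses. Hill-equation AC50 from ratio and donor-channel data.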
HPGD inh – inhibitors of human 15-hydroxyprostaglandin dehydrogenase (HPGD); P15428; purified HPGD, NADH fluorescence kinetic, PGE2 substrate; Potency, µM, inactives show top-dose activity change, negative = inhibition, hits mostly inhibitors; 150,000 tested, 4.3% active; also: potency is read from the fitted curve at half-maximal effect
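20 nM HPGD preincubated 15 min at room temperature with compound in 50 mM Tris-HCl pH 8, 0.01% Tween 20. Started with 1 mM NAD+ and 30 uM prostaglandin E2; NADH fluorescence (360/450 nm) read 5 times over 30-s intervals, last minus first.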
Active calls of the source: *; ? = inconclusive; nt = not tested or not shown; [ ] = remark or other dose. Unless noted, calls follow the shape of the dose curve; as a rule, active = well fitted inhibition curve with a large enough effect (not every such curve was filed as active); inconclusive = small, poorly fitted or top-dose-only effect, or another doubt; inactive = no such curve, though single readings can be large or run the other way. Unless noted, % is scaled to controls: 0 for no effect and ±100 for the full control effect.

SMILES | ALDH1A1 inh | NPSR antagonist | IMPase inh | PNC inhibitor | IMPase Li cell | HPGD inh
O=C(CSc1nnnn1C1CCCC1)NCc1ccc2c(c1)OCO2 | 20µM* | -8%[46.1 µM] | 1 | ? | -6% | 1%
COC(=O)c1ccccc1NC(=O)C1CC(=O)N(c2ccc(C)c(C)c2)C1 (stereo not drawn) | 18µM* | -16%[46.1 µM] | -7 | ? | 25%[38.3 µM] | -11%
CCOC(=O)NC(=O)COC(=O)CCCc1nc2ccccc2s1 | -5% | 0% | nt | nt | 7% | nt
COc1ccc(NC(=O)CSc2ccc(-c3ccccn3)nn2)cc1OC | 14µM* | 17% | -6 | 17 | 6% | -14%
CCSC1=C(C#N)C2(CCCC2)C(C#N)=C(N)N1 | ? | 13%[46.1 µM] | -9 | -81* | 8%[38.3 µM] | ?
COc1cc(OC)cc(C(=O)NC(=S)Nc2ccc(Cl)c(C(=O)O)c2)c1 | -4% | -14%[46.1 µM] | 0 | 32 | 7%[38.3 µM] | -10%
Cc1ccc2[nH]c(=O)c(C(c3nnnn3CC3CCCO3)N3CCc4ccccc4C3)cc2c1 (stereo not drawn) | ? | -6%[46.1 µM] | ? | 30 | 24%[38.3 µM] | ?
COc1ccc(N(Cc2cc(=O)[nH]c3ccccc23)C(=O)c2ccco2)cc1 | 14µM* | -11%[46.1 µM] | 0 | -1 | 7%[38.3 µM] | -13%
COc1ccc(-c2csc(-c3[nH]cnc3N)n2)cc1 | 7.1µM* | -12% | nt | nt | -3% | nt
Cc1ccc(/C=C/C(=O)c2ccc(C)cc2)cc1 | -11% | -17%[46.1 µM] | 4 | 16 | 6% | -7%
NNC(=O)c1[nH]c2ccc(Cl)cc2c1-c1ccccc1 | 1.1µM* | 12% | nt | nt | nt | nt
COc1ccc(C2CC(=O)C(C=NCCN3CCN(C(C)=O)CC3)=C(O)C2)cc1OC (stereo not drawn) | 1% | -6%[46.1 µM] | 6 | 17 | 3%[38.3 µM] | -3%
COc1ccccc1-c1cncnc1N1CCN(C)CC1 | 1% | nt | nt | nt | 10% | nt
Cc1ccc(-n2c(C)cc(C(=O)CSc3nnnn3C)c2C)cc1 | ? | -16%[46.1 µM] | 1[1.84 µM] | 5 | 26%[38.3 µM] | -28%
COc1ccccc1OCCC(=O)OCC(=O)NC(C)c1ccccc1 (stereo not drawn) | 2% | 15% | -6 | -84* | -1% | -10%
CC(=O)Nc1ccc(NS(=O)(=O)c2ccc(Cl)s2)cc1 | 0% | -3% | nt | nt | 8% | nt
O=C(O)C1=NOC(CNC(=O)c2ccccc2Cl)C1 (stereo not drawn) | 6% | 6% | nt | nt | 1% | nt
CCc1ccc(C(=O)/C=C/Nc2ccc(S(=O)(=O)Nc3onc(C)c3C)cc2)cc1 | ? | -34% | nt | 6 | 9% | 20µM*
CC(C)C(Nc1ccc(S(=O)(=O)N2CCOCC2)cc1[N+](=O)[O-])C(=O)O (stereo not drawn) | 1.3µM* | 4% | nt | nt | -3% | nt
COC(=O)c1ccccc1NC(=O)C1CC(=O)N(c2ccc(F)cc2)C1 (stereo not drawn) | 1% | -10%[46.1 µM] | 0 | 41 | 25%[38.3 µM] | -7%
CCCCC#Cc1ccccc1CC(=O)Nc1ccccc1 | -2% | -4% | nt | -119* | 15% | -7%
CN(C(=O)COC(=O)CNC(=O)CNC(=O)c1ccc(Cl)cc1Cl)c1ccccc1 | 8% | 7% | nt | nt | 0% | nt
CC1=C(C(=O)Nc2ccccc2)C(c2cccc([N+](=O)[O-])c2)Nc2nc3ccccc3n21 (stereo not drawn) | 34% | -28%[46.1 µM] | 1 | ? | 30%[38.3 µM] | -2%
O=c1[nH]c(-c2ccc(F)cc2)nc2c1sc(=S)n2-c1ccccc1 | ? | -8% | 4 | ? | 3% | -26%
CN(C)c1ccc(C2N(c3ccc(Cl)cc3)C(=O)C3CCCN32)cc1 (stereo not drawn) | 0.79µM* | 2%[46.1 µM] | 2 | -14 | 15%[38.3 µM] | -16%
SMILES | ALDH1A1 inh | NPSR antagonist | IMPase inh | PNC inhibitor | IMPase Li cell | HPGD inh
C=C(C)COc1ccc(-c2nc(N)ncc2-c2ccc(OC)cc2)c(O)c1 | ? | ? | 9 | 55 | 40%[38.3 µM] | ?
COc1cccc(-c2cc(C(F)(F)F)nc(NCc3ccco3)n2)c1 | -1% | 10%[46.1 µM] | 15 | -100* | 12% | -29%
CCOc1ccc(NC(=O)CSc2nc3ccccc3c(=O)n2CCNC(C)=O)cc1 | -11% | -4%[46.1 µM] | -7 | -107* | 3%[38.3 µM] | -4%
Cc1cc(C(=O)NCc2cccs2)cs1 | 2% | -1%[46.1 µM] | -9 | -8 | 11%[38.3 µM] | 28µM*
Cc1ccc(NC(=O)CN2C(=O)S/C(=C/c3ccc(-c4cccc(C(=O)O)c4)o3)C2=O)cc1 | 4% | -8% | nt | nt | 3% | nt
CCOc1ccccc1Nc1cc(C)nc2nnnn12 | ? | 7% | nt | nt | -9% | nt
C/C(=N\NC(=O)c1ccc(N(C)C)cc1)c1ccc(C)c(C)c1 | 14µM* | -6%[46.1 µM] | -2 | -11 | nt | nt
